Records with an inconclusive call do not appear. Active and inactive are the calls of the source. Unless noted, the call rests on the fitted dose curve; in most records, active means well fitted curve in the direction sought with a large enough effect in the repeat runs; inconclusive means weak or mixed curves; inactive means no such curve, though single readings can be large; an effect the other way counts as inactive or inconclusive.
How the values were obtained:
[1] = qHTS assay to identify small molecule antagonists of the estrogen related receptor (ERR) signaling pathway from Tox21 library - cell viability counter screen (AID 1224834); further: nearly all actives have a fitted effect of over 30% in size
Procedure, shortened: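 Seeded ERR cells were rested 6 h at 37 C/5% CO2 before compounds, positive and negative controls or DMSO were added. Incubation continued for 17.5 h, and viability was then quantified by CellTiter-Fluor fluorescence.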

[2] = target: Luciferin 4-monooxygenase (Photinus pyralis) (UniProt P08659); experiment: qHTS assay to identify small molecule inhibitors of firefly luciferase (AID 1224835); further: series mostly up to about 120 µM; nearly all actives have a fitted effect of over 25% in size
Chain of Luciferin 4-monooxygenase (Photinus pyralis) (P08659 whole entry, looked up): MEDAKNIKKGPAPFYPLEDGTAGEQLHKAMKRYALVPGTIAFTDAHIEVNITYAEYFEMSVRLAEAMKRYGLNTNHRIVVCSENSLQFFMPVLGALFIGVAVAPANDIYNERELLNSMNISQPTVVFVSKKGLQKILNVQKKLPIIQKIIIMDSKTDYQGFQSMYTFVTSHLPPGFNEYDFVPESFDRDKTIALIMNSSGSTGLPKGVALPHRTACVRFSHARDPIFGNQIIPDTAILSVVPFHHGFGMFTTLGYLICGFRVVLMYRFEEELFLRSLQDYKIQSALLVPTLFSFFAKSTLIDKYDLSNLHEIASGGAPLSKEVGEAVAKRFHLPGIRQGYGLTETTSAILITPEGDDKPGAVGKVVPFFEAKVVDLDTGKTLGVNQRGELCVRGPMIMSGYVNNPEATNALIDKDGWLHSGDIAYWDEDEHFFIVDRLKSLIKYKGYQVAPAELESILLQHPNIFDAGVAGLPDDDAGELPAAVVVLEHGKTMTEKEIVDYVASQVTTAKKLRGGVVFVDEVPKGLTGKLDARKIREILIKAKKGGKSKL
Procedure, shortened: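 Biochemical qHTS: compounds run as interplate titrations against purified firefly enzyme, with D-luciferin and ATP each at its KM concentration. Light output recorded by CCD imaging.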

[3] = qHTS assay to identify small molecule agonists of the constitutive androstane receptor (CAR) signaling pathway - cell viability counter screen (AID 1224836); further: series mostly up to about 92 µM; nearly all actives have a fitted effect of over 45% in size
Procedure, shortened: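 Viability read-out: CellTiter-Fluor fluorescence after 23 h compound exposure at 37 C/5% CO2 in double-stable HepG2-CYP2B6-hCAR cells, with PK11195 present at 0.75 uM final; compounds tested in 15-point titration.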

[4] = qHTS assay to identify small molecule antagonists of the constitutive androstane receptor (CAR) signaling pathway - cell viability counter screen (AID 1224837); further: series mostly up to about 92 µM; nearly all actives have a fitted effect of over 45% in size
Procedure, shortened: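 To flag cytotoxic false antagonists, HepG2 hCAR/CYP2B6-2.2kb cells were treated 23 hr with 15-concentration compound series and 50 nM CITCO at 37 C/5% CO2; CellTiter-Fluor fluorescence was the measured end point.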

[5] = target: Nuclear receptor subfamily 1 group I member 3 (Homo sapiens) (UniProt Q14994); experiment: qHTS assay to identify small molecule antagonists of the constitutive androstane receptor (CAR) signaling pathway (AID 1224838);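 further: HepG2 cells stably expressing hCAR with CYP2B6 luciferase reporter stimulated by CITCO; nearly all actives have a fitted effect of over 40% in size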
Chain of Nuclear receptor subfamily 1 group I member 3 (Homo sapiens) (Q14994 whole entry, looked up): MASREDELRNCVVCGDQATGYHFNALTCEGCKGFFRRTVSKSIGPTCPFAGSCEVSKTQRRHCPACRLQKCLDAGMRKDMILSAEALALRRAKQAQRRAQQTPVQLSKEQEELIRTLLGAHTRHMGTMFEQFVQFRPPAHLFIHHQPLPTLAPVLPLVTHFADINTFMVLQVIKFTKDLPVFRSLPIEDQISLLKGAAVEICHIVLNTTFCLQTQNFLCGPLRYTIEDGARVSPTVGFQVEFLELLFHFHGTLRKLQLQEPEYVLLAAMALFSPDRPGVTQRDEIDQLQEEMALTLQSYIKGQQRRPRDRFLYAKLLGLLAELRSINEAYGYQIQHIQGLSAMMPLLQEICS
Procedure, shortened: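 Human hepatoma HepG2 cells expressing hCAR and a CYP2B6 promoter (2.2 kb) luciferase construct; compound titration (15 points) with 50 nM CITCO final, 24 h at 37 C/5% CO2; luminescence via ONE-Glo after 30 min at room temperature.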

[6] = target: Nuclear receptor subfamily 1 group I member 3 (Homo sapiens) (UniProt Q14994); experiment: qHTS assay to identify small molecule agonists of the constitutive androstane receptor (CAR) signaling pathway (AID 1224839);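 further: HepG2 cells stably carrying human CAR and a CYP2B6 luciferase reporter; series mostly up to about 92 µM; nearly all actives have a fitted effect of over 15% in size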
Procedure, shortened: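 Luminescence read-out (ONE-Glo, 30 min, room temperature) from double-stable HepG2-CYP2B6-hCAR cells exposed 24 h to 15-point compound series in presence of 0.75 uM PK11195 final.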

[7] = qHTS assay to identify small molecule antagonists of the estrogen related receptor signaling pathway with the pleiotropic PPARgamma coactivator (PGC) from Tox21 10K library - cell viability counter screen (AID 1224840; active means well fitted cell-killing curve with a large enough effect in the repeat runs, not every such curve was filed as active; further: nearly all actives have a fitted effect of over 40% in size)
Procedure, shortened: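 Seeded PGC/ERR cells (2,000/well, 6 h, 37 C/5% CO2) get compound by pin tool; 17.5 h incubation at 37 C; CellTiter-Fluor added, 30 min, fluorescence measured.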

[8] = target: Thyrotropin receptor (Homo sapiens) (UniProt P16473); experiment: qHTS assay to identify small molecule agonists of the thyroid stimulating hormone receptor (TSHR) signaling pathway (AID 1224843; calls by dose curve; further: nearly all actives have a fitted effect of over 45% in size)
Chain of Thyrotropin receptor (Homo sapiens) (P16473 whole entry, looked up): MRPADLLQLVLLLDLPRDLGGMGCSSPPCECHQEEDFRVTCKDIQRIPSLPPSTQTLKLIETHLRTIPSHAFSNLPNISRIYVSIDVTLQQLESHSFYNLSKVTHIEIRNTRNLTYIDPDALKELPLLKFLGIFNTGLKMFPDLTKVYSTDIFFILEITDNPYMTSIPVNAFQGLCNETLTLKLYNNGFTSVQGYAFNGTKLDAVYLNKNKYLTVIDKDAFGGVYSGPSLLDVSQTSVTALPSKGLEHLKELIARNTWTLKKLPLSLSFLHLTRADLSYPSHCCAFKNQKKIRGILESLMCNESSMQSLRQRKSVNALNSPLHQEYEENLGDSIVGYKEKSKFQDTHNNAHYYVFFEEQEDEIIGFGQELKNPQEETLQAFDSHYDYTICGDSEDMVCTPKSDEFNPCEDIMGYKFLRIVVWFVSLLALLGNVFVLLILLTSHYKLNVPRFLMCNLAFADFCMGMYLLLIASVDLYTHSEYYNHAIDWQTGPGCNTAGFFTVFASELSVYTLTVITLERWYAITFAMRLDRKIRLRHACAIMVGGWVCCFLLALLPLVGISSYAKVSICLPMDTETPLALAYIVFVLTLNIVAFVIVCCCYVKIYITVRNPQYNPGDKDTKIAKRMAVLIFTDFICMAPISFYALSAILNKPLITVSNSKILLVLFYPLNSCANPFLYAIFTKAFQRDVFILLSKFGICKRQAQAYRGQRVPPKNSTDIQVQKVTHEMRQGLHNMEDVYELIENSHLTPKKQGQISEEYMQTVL
Procedure, shortened: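 Agonist-mode screen: TSHR HEK293 cells received test chemicals for half an hour at room temperature, then HTRF cAMP detection reagents for one hour prior to fluorescence measurement. Each chemical ran as a 15-concentration series, triplicated.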

[9] = qHTS assay to identify small molecule agonists of the hypoxia (HIF-1) signaling pathway - cell viability counter screen (AID 1224844; calls by dose curve; further: nearly all actives have a fitted effect of over 50% in size)
Procedure, shortened: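 HRE-bla ME-180; 0.5% dFBS; cpd 17 h, 37C, 5% CO2; CellTiter-Glo lum., 30 min RT, post-FRET read, same wells.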

[10] = qHTS assay to identify small molecule agonists of H2AX (AID 1224845; active means well fitted activation curve with a large enough effect in the signal ratio in the repeat runs, not every such curve was filed as active; the % refers to the signal ratio)
Procedure, shortened: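 Wild-type CHO-K1 cells, plated overnight, exposed 3hr at 37C to 15 concentrations (0.76% DMSO final). Lysed, then HTRF anti-pH2AX (S139) cryptate and anti-H2AX-d2 antibodies, 24 hr room temperature; 665/620 nm emission read.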

[11] = qHTS assay to identify small molecule agonists of the hypoxia (HIF-1) signaling pathway (AID 1224846; active means well fitted activation curve with a large enough effect in the signal ratio in the repeat runs, not every such curve was filed as active; the % refers to the signal ratio)
Procedure, shortened: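 Reporter induction in HRE-bla ME-180 cells is taken as agonism: cells sit 5 hrs after plating, receive compounds or DMSO only, incubate 17 hrs at 37C under 5% CO2, and are loaded with CCF4-AM for beta-lactamase FRET measurement.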

[12] = qHTS assay to identify small molecule agonists of H2AX - cell viability counter screen (AID 1224847; calls by dose curve; further: top concentration of the series differs between compounds; nearly all actives have a fitted effect of over 30% in size)
Procedure, shortened: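 CHO-K1 wt, 1000 cells/well, o/n 37C; cpds 15 conc, 3 h 37C, 0.76% DMSO; CellTiter-Glo, 30 min RT, luminescence.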

[13] = qHTS RealTime-Glo MT Cell Viability Assay in HepG2 cells - 24 hour (AID 1224867); further: nearly all actives have a fitted effect of over 50% in size
Procedure, shortened: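 Luminescence read-out: viable HepG2 cells reduce a prosubstrate to a NanoLuc substrate, giving a signal proportional to live cell number. Reads taken at 0, 8, 16, 24, 32 and 40 h of compound exposure at 37 C.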

[14] = qHTS RealTime-Glo MT Cell Viability Assay in HEK293 cells - 32 hour (AID 1224868); further: top concentration of the series differs between compounds; nearly all actives have a fitted effect of over 50% in size
Procedure, shortened: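 Nonlytic real-time viability readout: viable cells convert prosubstrate to NanoLuc substrate, giving luminescence proportional to live cell number. HEK293, 600 cells/well, compound added after 5 h, continuous culture at 37 C.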

[15] = A CellTox Green Cytotoxicity Assay to monitor cytotoxicity in HEK293 cells - 0 hour (AID 1224869); further: nearly all actives have a fitted effect of over 50% in size
Procedure, shortened: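 Tox21 screen in HEK293: membrane-impermeant cyanine dye fluoresces on binding dead-cell DNA; compound pinned 5 h post-seeding, plates held at 37 C, signal read repeatedly through 40 h.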

[16] = qHTS RealTime-Glo MT Cell Viability Assay in HepG2 cells - 40 hour (AID 1224870); further: nearly all actives have a fitted effect of over 50% in size; further: potency means the concentration at half of the fitted maximal effect
Procedure, shortened: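 HepG2 cells (600/well) mixed with RealTime-Glo MT reagent, settled 5 h at 37 C/5% CO2 before compound addition. Nonlytic NanoLuc luminescence from viable-cell prosubstrate reduction read repeatedly during 40 h treatment at 37 C.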

[17] = qHTS assay to identify small molecule agonists of the estrogen related receptor signaling pathway with the pleiotropic PPARgamma coactivator (PGC) from Tox21 10K library (AID 1224842); further: nearly all actives have a fitted effect of over 15% in size
Procedure, shortened: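 PGC/ERR reporter cell line, 2,000 cells per well, incubated 6 h at 37 C before 23 nL compound in DMSO was added. After 18 h at 37 C, One-Glo luminescence read following 30 min at room temperature.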

[18] = qHTS assay to identify small molecule antagonists of the estrogen related receptor (ERR) signaling pathway from Tox21 library (AID 1224848); further: nearly all actives have a fitted effect of over 50% in size
Procedure, shortened: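 Quantitative high-throughput format: ERR reporter cells (2,000/well) pre-incubated 6 h, treated 18 h at 37 C with compounds in DMSO alongside positive and negative controls, then read by ONE-Glo luminescence.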

[19] = qHTS assay to identify small molecule agonists of the estrogen related receptor (ERR) signaling pathway from Tox21 library (AID 1224849; calls by dose curve; further: nearly all actives have a fitted effect of over 15% in size)
Procedure, shortened: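 Tox21 compounds tested for ERR agonism in an NTP reporter cell line: 18 h treatment at 37 C, then ONE-Glo luminescence.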
On the % scale 0 is the no-effect control and ±100 the full control effect.

[O-][n+]1cccc(CO)c1
inactive: Potency [1] | Potency [2] | outcome [3] | outcome [4] | Potency [5] | Potency [6] | outcome [7] | Potency [8] | Potency [9] | Potency [10] | outcome [11] | outcome [12] | outcome [13] | Potency [14] | outcome [15] | Potency [16]

CC1=CCC(O)(C(C)C)CC1 (configuration not stated)
inactive: Potency [1] | Potency [2] | outcome [3] | outcome [4] | Potency [5] | Potency [6] | outcome [7] | Potency [8] | Potency [9] | Potency [10] | outcome [12] | outcome [13] | Potency [14] | outcome [15] | Potency [16]

C=C(C)C(=O)OCCOCCOCCOCCOC(=O)C(=C)C
inactive: Potency [1] | Potency [2] | outcome [3] | outcome [4] | Potency [5] | Potency [6] | outcome [7] | Potency [8] | Potency [9] | outcome [11] | outcome [12] | outcome [13] | outcome [15] | Potency [16]

C[N+]1(CC2COC(c3ccccc3)(c3ccccc3)O2)CCCCC1 (configuration not stated)
inactive: viability change, negative = cytotoxic [1] 7.36% [at 19 µM] | activity change, negative = inhibition [2] -3.43% [at 23.6 µM] | viability change, negative = cytotoxic [3] 1.16% [at 19 µM] | activity change, negative = cytotoxicity [4] 4.57% [at 19 µM] | activity, negative = inhibition [5] -9.35% [at 19 µM] | activation [6] -2.79% [at 19 µM] | viability change, negative = cytotoxic [7] -2.82% [at 19 µM] | activation [17] 0.389% [at 19 µM] | activity change, negative = cytotoxicity [9] 0.991% [at 15.8 µM] | activation [11] 0.207% [at 15.8 µM] | activity change, negative = cytotoxicity [12] -1.84% [at 31.6 µM] | activity, negative = inhibition [18] 4.63% [at 19 µM] | activity change, positive = activation [19] 2.6% [at 19 µM] | activity change, negative = cytotoxicity [13] -0.511% [at 15.8 µM] | activity change, negative = cytotoxic [14] -5.88% [at 15.8 µM] | cytotoxicity [15] -9.06% [at 15.8 µM]

CC(C)(C)C(=O)c1ccccc1
inactive: Potency [1] | Potency [2] | outcome [3] | outcome [4] | Potency [5] | Potency [6] | outcome [7] | Potency [8] | Potency [9] | Potency [10] | outcome [11] | outcome [12] | outcome [13] | Potency [14] | outcome [15] | Potency [16]

Cc1ncc(COP(=O)(O)O)c(C=O)c1O
inactive: Potency [1] | Potency [2] | outcome [3] | outcome [4] | Potency [5] | Potency [6] | outcome [7] | Potency [8] | Potency [9] | Potency [10] | outcome [11] | outcome [12] | outcome [13] | Potency [14] | outcome [15] | Potency [16]

[K+]
inactive: Potency [1] | Potency [2] | outcome [3] | outcome [4] | Potency [5] | Potency [6] | outcome [7] | Potency [8] | Potency [9] | Potency [10] | outcome [11] | outcome [12] | Potency [14] | outcome [15]
active: Potency [16] 34.7 µM

CCOC(=O)C(=O)CCCCCCl
inactive: Potency [1] | Potency [2] | outcome [3] | outcome [4] | Potency [5] | Potency [6] | outcome [7] | Potency [8] | Potency [9] | Potency [10] | outcome [12] | outcome [13] | Potency [14] | Potency [16]
